Compounds with a hit are over-represented: about 7.4% of the library has one in this group of screens.
FLuc modulator: firefly luciferase modulation, counter-screen for miR-21 project; purified FLuc, Km substrates, luminescence inhibition; 360,000 compounds, 6.9% hits; Potency, µM (titrated, usually from 57.5 µM), inactives show top-dose activity change, negative = inhibition, usual class: inhibitors; P08659; AID 588342;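 also: plate controls were vehicle for no effect and reference inhibitor for full effect; nearly all actives have a fitted effect of over 55% in size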
Target sequence (P08659 whole entry, looked up): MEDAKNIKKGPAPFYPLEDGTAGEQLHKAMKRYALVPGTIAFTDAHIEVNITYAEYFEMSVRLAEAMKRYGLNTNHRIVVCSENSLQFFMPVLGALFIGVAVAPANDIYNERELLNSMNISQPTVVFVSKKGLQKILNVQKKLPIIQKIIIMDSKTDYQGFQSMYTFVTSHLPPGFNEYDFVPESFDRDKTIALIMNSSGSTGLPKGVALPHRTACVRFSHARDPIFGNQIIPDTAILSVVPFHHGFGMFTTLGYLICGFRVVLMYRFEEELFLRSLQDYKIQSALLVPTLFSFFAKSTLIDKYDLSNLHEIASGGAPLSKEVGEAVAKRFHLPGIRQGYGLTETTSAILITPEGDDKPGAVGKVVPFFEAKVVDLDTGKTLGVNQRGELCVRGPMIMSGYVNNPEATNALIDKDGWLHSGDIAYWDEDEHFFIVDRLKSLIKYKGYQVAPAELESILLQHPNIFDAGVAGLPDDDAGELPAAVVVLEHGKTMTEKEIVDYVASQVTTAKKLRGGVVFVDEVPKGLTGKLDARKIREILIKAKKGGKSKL
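Purified P. pyralis luciferase (10nM final) with 10uM D-luciferin and 10uM ATP (Km levels) in 50mM Tris acetate pH 7.5, 10mM Mg acetate, 0.01% Tween-20, 0.05% BSA; qHTS 6-point titration, ~60 µM downward; luminescence read.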
SMN2 splice enh: increases expression of the SMN2 splice variant | HEK293 SMN2-luciferase splicing reporter, luminescence, 30-36 h | Potency, µM (series often up to 46.1 µM), inactives show top-dose activity change, positive = activation, actives largely listed as activators | 210,000 compounds, 2.8% hits | AID 1458; also: % of control where 0% means no effect; nearly all actives have a fitted effect of over 55% in size
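HEK293 cells carry an SMN2 […]–luciferase reporter in which exon 7 inclusion puts luciferase in frame. Cells were plated 10-12 h before compound addition, then incubated 30-36 h at 37C. ONE-Glo luminescence was read; sodium butyrate at 4.5 mM final served as control.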
Rab9 promoter act: activators of Rab9 promoter; 320,000 compounds, 2.8% hits; Huh7 Rab9 promoter-luciferase reporter, luminescence, 24 h; Potency, µM (titrated, usually from 9.22 µM), without a hit: at the top dose activation, negative = inhibition, actives largely listed as activators; also: % of control where 0% means no effect; nearly all actives have a fitted effect of over 60% in size
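Luciferase signal after 10 min detection reagent at ambient indicates Rab9 promoter upregulation; stably transfected Huh7 cells were treated 24 h with compound in DMSO at 37 °C, 5% CO2.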
p53 reactivation: restores transcriptional activity of mutant p53; H1299 p53-A138V BP100-luciferase reporter, luminescence, 24 h; Potency, µM (highest dose often 92.2 µM), inactives show at the highest dose activity change, positive = activation, actives largely listed as activators; 320,000 compounds, 0.063% hits; AID 504706; also: % of control where 0% means no effect; nearly all actives have a fitted effect of over 45% in size
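H1299 (p53-null), stable ts p53-A138V + BP100-Luc; 1000 cells/well, Opti-MEM/10% FBS; cpd 4 pt, 1:5; 24 h, 37 deg C, 5% CO2; detection reagent 10 min RT; luminescence.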
NPC1 prom act: NPC1 promoter activation; 320,000 compounds, 2.4% hits; Potency, µM (titrated, usually from 9.22 µM), without a hit: at the top dose activation, actives largely listed as activators; Huh7 NPC1 promoter luciferase reporter, 24 h; also: % of control where 0% means no effect; nearly all actives have a fitted effect of over 60% in size
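Luciferase expression driven by the NPC1 promoter was measured in stably transfected Huh7 cells after a 24 h compound incubation, using a luciferase reagent and a luminescence read.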
ELG1 genotoxic: induces genotoxicity in HEK293T cells with luciferase-tagged ELG1 | HEK293T ELG1-luciferase reporter, luminescence, 16 h | Potency, µM (highest dose often 46 µM), for inactives: at the top dose activity change, positive = activation, hits mostly activators | 330,000 compounds, 1.3% hits; also: % of control where 0% means no effect; nearly all actives have a fitted effect of over 60% in size
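Genotoxicity was scored as increased ELG1-luciferase reporter signal, measured by ONE-Glo luminescence (30 min, room temperature). Compound or vehicle exposure of the HEK293T reporter cells lasted 16 hr at 37°C.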
* hit, by the source's call; ? = inconclusive; · = no result given; [ ] = another dose, or the depositor's remark. Calls follow the shape of the dose curve; as a rule, active = well fitted curve in the direction sought with a large enough effect; inconclusive = small, poorly fitted or top-dose-only effect, or another doubt; inactive = no such curve, though single readings can be large; an effect the other way counts as inactive or inconclusive. Potency is read from the fitted curve at half-maximal effect.

SMILES	FLuc modulator	SMN2 splice enh	Rab9 promoter act	p53 reactivation	NPC1 prom act	ELG1 genotoxic
COc1ccc(OC)c(S(=O)(=O)Nc2cccc(-c3ccc(N4CCCCCC4)nn3)c2)c1	17µM*	·	8%	1%	-4%	-4%
CC1CCC2(CC1)NC(=O)N(CC(=O)c1ccc(Cl)s1)C2=O (stereo not given)	0%	·	1%	-6%	-1%	-2%
COc1ccc(C2CC2/C(=N/O)c2ccccn2)cc1 (stereo not given)	?	12%	?	15%	14%	4%
COCCC(=O)Nc1ccc2c(c1)CN(C(=O)CCSC)CC2	-2%	·	-2%	0%	-5%	1%
O=C(Oc1ccc(Cl)c2cccnc12)c1cccc([N+](=O)[O-])c1	?	6%	-3%	10%	-2%	0%
COCCn1c(C)cc(C(=O)COC(=O)c2ccc3ncsc3c2)c1C	6.7µM*	15%	2.8µM*	?	2.8µM*	?
Cc1c(C(N)=O)sc2ncn(CC(=O)N(C)C3CCCCC3)c(=O)c12	4%	·	1%	-7%	-1%	-1%
Cc1ccc(Cn2c(C)c3cnn(CC(=O)O)c(=O)c3c2C)cc1	-17%	-4%	·	·	·	·
Cc1ccc(-n2ncc3c(N4CCN(C)CC4)ncnc32)cc1	3µM*	·	·	·	·	·
COc1ccc(/C=C/c2cc(C(F)(F)F)on2)cc1	6µM*	·	0%	12%	12%	13%
Cc1ccsc1/C=N/NC(=O)Nc1ccccc1	2.7µM*	16µM*	1.6µM*	24%	3.2µM*	?
O=C(CCN1C(=O)/C(=C/c2cccs2)SC1=S)N1CCCCC1	15µM*	·	-21%	0%	-20%	7%
CCc1c(CN2CCN(c3ccc(F)cc3)CC2)csc1C	2%	·	·	·	·	·
CCCCNc1c(-c2ccc(-c3ccc(C(C)=O)cc3)c(OC)c2)nc2cnccn12	-14%	·	-7%	-5%	0%	-30%
CCOc1ccc(S(=O)(=O)NCCC(=O)OCC(=O)Nc2cc(C)on2)cc1	0%	·	0%	2%	-6%	0%
Cc1ccc2nc(/C(C#N)=C/c3ccc(-c4ccccc4C(=O)O)o3)[nH]c2c1	4.3µM*	·	0%	0%	-3%	0%
Cc1ccc(-c2cc(C(=O)N3CCN(c4ccccc4O)CC3)c3ccccc3n2)o1	0.76µM*	·	2.2µM*	11%	?	0%
OCC[C@H]1C[C@H](O)[C@@H](O)[C@]2(Cc3ccccc3CCO2)O1	-2%	·	1%	2%	1%	3%
Cc1ccn2cc(-c3cccc(S(=O)(=O)N4CCCCC4)c3)nc2c1	19µM*	·	-1%	0%	-6%	-5%
C=CCOc1c(CNc2ccc(C(=O)O)cc2)cccc1OCC	21µM*	?	?	3%	?	18%
COc1ccccc1NC(=O)C(=O)Nc1ccccn1	8.5µM*	16µM*	3.2µM*	7%	4µM*	?
O/N=C/c1ccc2ccccc2n1	?	·	2.8µM*	13%	?	?
c1cncc(CSc2ccc(-c3ccc4c(c3)OCO4)nn2)c1	17µM*	1%	2.8µM*	?	3.2µM*	17%
CC(=O)Nc1cc2nn(-c3ccccc3)nc2cc1C	2.4µM*	·	0.56µM*	·	0.63µM*	3.3µM*
Cc1cnc(NC(=O)c2cc3c(s2)CCCC3)s1	0.27µM*	?	0.71µM*	·	?	?
COc1ccc(-c2cnn(-c3ccccc3)c2N)cc1OC	1%	-4%	-5%	6%	2%	1%
COc1ccc(NC(=O)CSc2nc(-c3ccco3)cc(C(F)(F)F)n2)cc1	-2%	3%	·	·	·	·
CCN(CC(=O)Nc1ccc2c(c1)OCCO2)C(=O)COc1cc(C)ccc1Cl	-17%	·	-4%	4%	1%	0%
